Article PMC4336329 (PLoS ONE, 2015)
The whole screen tested about 310,000 compounds, of which about 2,200 (0.71%) showed an effect of 50% or more. Effects have a minus sign here. The sample as a whole holds a higher share of strong results than the screen did.

Molecular target: human ether-à-go-go-related gene (hERG) potassium channel (human, UniProt Q12809)
Assay: primary screen, population patch clamp on CHO cells stably expressing hERG; higher = less effect of the substance

human ether-à-go-go-related gene (hERG) potassium channel, sequence (Q12809 whole entry, looked up): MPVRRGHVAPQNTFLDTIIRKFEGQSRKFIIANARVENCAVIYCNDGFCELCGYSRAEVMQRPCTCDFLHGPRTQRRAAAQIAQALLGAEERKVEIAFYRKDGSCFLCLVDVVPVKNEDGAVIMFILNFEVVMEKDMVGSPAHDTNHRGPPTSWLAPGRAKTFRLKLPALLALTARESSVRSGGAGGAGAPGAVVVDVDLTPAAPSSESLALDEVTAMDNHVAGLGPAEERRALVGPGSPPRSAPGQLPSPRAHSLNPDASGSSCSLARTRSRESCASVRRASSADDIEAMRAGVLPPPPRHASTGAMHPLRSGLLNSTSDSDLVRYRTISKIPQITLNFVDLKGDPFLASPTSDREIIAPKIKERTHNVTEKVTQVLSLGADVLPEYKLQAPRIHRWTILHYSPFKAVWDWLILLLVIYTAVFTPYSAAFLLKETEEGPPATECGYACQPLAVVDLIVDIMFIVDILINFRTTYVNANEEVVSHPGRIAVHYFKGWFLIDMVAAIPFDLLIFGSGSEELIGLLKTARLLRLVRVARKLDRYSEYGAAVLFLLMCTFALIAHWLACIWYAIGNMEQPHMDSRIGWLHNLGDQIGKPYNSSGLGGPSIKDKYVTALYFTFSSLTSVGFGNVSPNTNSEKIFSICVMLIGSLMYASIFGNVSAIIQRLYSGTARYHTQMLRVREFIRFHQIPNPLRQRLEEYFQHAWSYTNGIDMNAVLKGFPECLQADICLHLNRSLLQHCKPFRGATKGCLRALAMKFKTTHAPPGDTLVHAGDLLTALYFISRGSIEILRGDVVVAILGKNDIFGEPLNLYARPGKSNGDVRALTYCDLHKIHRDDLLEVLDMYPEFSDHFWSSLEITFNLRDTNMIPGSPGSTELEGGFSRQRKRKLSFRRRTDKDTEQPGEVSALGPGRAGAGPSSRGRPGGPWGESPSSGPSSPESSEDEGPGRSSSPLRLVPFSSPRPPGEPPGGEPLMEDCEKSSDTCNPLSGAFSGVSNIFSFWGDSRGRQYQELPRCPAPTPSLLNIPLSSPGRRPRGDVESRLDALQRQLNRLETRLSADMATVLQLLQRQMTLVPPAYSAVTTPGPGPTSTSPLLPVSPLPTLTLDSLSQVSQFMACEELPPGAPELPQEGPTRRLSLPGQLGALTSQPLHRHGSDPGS

Compound | hERG current change (%, negative = inhibition) at 1uM [%]
CN(C)CCN=Cc1c(O)n(Cc2ccccc2)c(=O)c2ccccc12 | -6.8
CC(NC(=O)c1ccc2c(c1)OCO2)C1CCCO1 (centres unmarked) | -0.0414
COCCOc1ccc(C(F)(F)F)cc1NC(=O)c1ccc(C(F)(F)F)cc1 | 4.7
CCCn1c(=N)n(CC(O)c2ccc(C)cc2)c2ccccc21.Cl (centres unmarked) | -14.9
COc1cc(CN2CCC(CO)(Cc3cccc(C(F)(F)F)c3)CC2)ccc1F | -15.9
CN1CCN(CCNC(=O)Nc2ccc([N+](=O)[O-])cc2)CC1 | 10.7
CC(C)CN1C2CCCC1CC(NC(=O)c1ccc([N+](=O)[O-])cc1)C2 (centres unmarked) | -70.1
COc1cccc(CN2CCN(CCCc3ccccc3)C(CCO)C2)c1O (centres unmarked) | -41.8
Cc1cccc(NC(=O)c2c(C)nc3ccccn23)c1 | 3.98
CCOc1ccccc1N(CC(=O)Nc1ccccc1C(=O)NCc1ccco1)S(C)(=O)=O | 2.08
Cl.c1ccc(OCCN2C3=NCCN3c3ccccc32)cc1 | -51.5
CCOC(=O)C1CCCN(c2nc(C)nc3c2oc2ccccc23)C1.Cl (centres unmarked) | 8.69
COc1cccc(CNn2c(-c3cccc(C)c3)nc3ccccc3c2=O)c1 | 6.03
COC(=O)C1=C(C)N(C)C(=O)NC1c1c(O)ccc2ccccc12 (centres unmarked) | 6.78
O=C(CSc1nc2ccccc2c(=O)n1CC1CCCO1)NCCc1ccccc1 (centres unmarked) | 19.6
CC(C)C[C@@H](CO)NC(=O)CC[C@H](NC(=O)OC(C)(C)C)C(=O)N(Cc1ccccc1)Cc1ccccc1 | 16
O=C1c2ccccc2C(=O)N1CCCc1nc(-c2ccccn2)no1 | -4.38
CCCN(CCC)CCCNC(=O)c1ccc(CS(=O)(=O)c2c(Cl)cccc2Cl)o1 | -59.1
Cc1ccc(Cc2ccc(C(=O)NNC(N)=S)o2)cc1 | 3.74
CCCCNC(C(=O)Nc1ccc([N+](=O)[O-])cc1Br)c1ccccc1 (centres unmarked) | 10.5
CCOc1ccc(NS(=O)(=O)c2ccc3ncsc3c2)cc1 | 12.1

Compound | hERG current change (%, negative = inhibition) at 1uM [%]
COc1ccc(/C=N/NC(=O)c2cccc(Br)c2)cc1CN1CCOCC1 | -38.5
Clc1nc(CN2CCCCC2)nc2sc3c(c12)CCCC3 | 7.88
O=C(Nc1ccnn1C1CCN(Cc2cccnc2)CC1)c1ccccc1Cl | -11.5
CCOc1ccc(CN2CCN(CC3=Cc4cccc(OC)c4OC3)CC2CCO)cc1 (centres unmarked) | -71.4
O=C(NCCN1CCOCC1)/C(=C/c1ccccc1)NC(=O)c1ccccc1 | 3.35
CC1(C)CC(NC(=O)c2ccc(-c3ccc([N+](=O)[O-])cc3)o2)CC(C)(C)N1 | -3.5
O=C1N(c2ccc(Cl)cc2)C(c2cccnc2)N2CCCN12 (centres unmarked) | 6.95
COc1ccc(Cl)cc1C(=O)Nc1ccccc1N1CCN(C)CC1 | -70.4
C/C(=N\Nc1nc2ccccc2[nH]1)c1ccc(C)o1 | 8.2
COc1ccc(C(=O)C2CCCN(Cc3cc(Cl)ccc3O)C2)c(OC)c1 (centres unmarked) | 12.6
O=C(c1cc(F)ccc1F)C1CCCN(CCCc2ccccc2)C1 (centres unmarked) | -76.6
O=C(Nc1c(C(=O)N2CCN(c3ccccn3)CC2)oc2ccccc12)c1cccc([N+](=O)[O-])c1 | 7.86
O=C(OCC(=O)N1CCCC1=O)c1ccc(F)c(S(=O)(=O)N2CCOCC2)c1 | -4.67
CCCCNC(=O)CCCN1C(=O)c2cccnc2Sc2ccccc21 | 14.1
Cc1ccc(C(=O)ON=C2CCN(c3ccc([N+](=O)[O-])cc3)CC2)cc1 | -21.2
O=C(Oc1ccc(N(C(=O)c2ccncc2)S(=O)(=O)c2cccs2)cc1)c1ccncc1 | 11.4
Cc1ccc2nc(C)c3c(c2c1)N(c1ccccc1)CC3 | -70
COc1cn(-c2ccccc2)nc1C(=O)Nc1ccc(C)cc1Cl | 11.4
CC(C)CCC(CCN1CCOCC1)c1ccc2c(c1)OCO2.Cl (centres unmarked) | -76.8
CN(C)CCCn1c(N)c(C#N)c2nc(C#N)c(C#N)nc21 | 11.4
CC(=O)N1CCN(c2ccc([N+](=O)[O-])c(-n3nc(C)cc3C)c2)CC1 | -9.97

Compound | hERG current change (%, negative = inhibition) at 1uM [%]
CC(NC(=O)CSCc1ccc(Br)cc1)c1ccccc1 (centres unmarked) | 9.08
COc1ccc(C(=O)NC2CC2)cc1OC1CCN(C(C)CSC)CC1 (centres unmarked) | -54.2
COc1ccc(Cl)cc1N(C)C(=O)CCNC(=O)Cn1cnc2ccccc2c1=O | 11.2
O=C(Nc1ccccc1C(=O)N1CCCCC1)c1ccc(Cl)cc1Cl | -79.6
CCOc1ccc(OCC)c(S(=O)(=O)NNC(=O)c2c(C)nc3ccccn23)c1 | 5.91
Cc1cnc(C(=O)NC2CC(C)(C)Cc3c2cnn3-c2cccc(F)c2)cn1 (centres unmarked) | 3.82
Cn1c(Cn2nnc(-c3ccccc3)n2)nnc1SCc1ccccc1Cl | 5.26
COc1ccc(CN2CCN(Cc3c[nH]c4ccccc34)CC2)cc1.O=C(O)C(=O)O | -27.2
CNC(=O)c1ccc(NC(=O)c2cc(S(=O)(=O)N3CCOCC3)ccc2N2CCCC2)cc1 | 13.5
Cc1cccc(N2CCN(C(=O)c3cc(S(=O)(=O)N(C)C)ccc3N3CCCC3)CC2)c1C | 5.76
COc1cccc2cc(C(=O)C3=C(O)C(=O)N(Cc4ccco4)C3c3cccnc3)oc12 (centres unmarked) | -5.76
O=C(CN1CCN(C(=O)c2ccccc2)CC1)Nc1ccc(Br)cn1 | -72.1
CCn1cc(Br)c(C(=O)N(C)Cc2ccccc2)n1 | 11.4
COCCn1nnnc1C(c1ccccc1OC)N1CCN(c2ccccc2)CC1.Cl (centres unmarked) | 6.17
Cl.OC(COc1ccc(Br)cc1)CN1CCC(Cc2ccccc2)CC1 (centres unmarked) | -83.7
Cc1cc(C)n2c(SC(C)C(=O)NC3(C#N)CCCCC3)nnc2n1 (centres unmarked) | 11.7
Cc1ccc(NC(=O)/C(C#N)=C/c2ccc(C)s2)c(C)c1 | 14.2
COc1ccc(C[C@H]2CN3C(=NC[C@H]3Cc3ccccc3)N2CCNC(=O)c2ccc(C)c(Br)c2)cc1 | -24.7
Cc1cccn2c(=O)c3cc(C#N)c(=NC(=O)c4cccnc4)n(CC4CCCO4)c3nc12 (centres unmarked) | -10.2
CCn1ccc(C(=O)NC2CCCC2)n1 | 8.64
COC(=O)c1ccccc1NC(=O)CN1CCCCC1 | 32.9

Compound | hERG current change (%, negative = inhibition) at 1uM [%]
COc1ccc(-c2coc3c(CN4CCCCC4)c(O)c(CN4CCCCC4)c(O)c3c2=O)cc1 | -88
Nc1cccc(Oc2ccc([N+](=O)[O-])cc2)c1 | 7.1
CCOC(=O)c1ccc(NC(=S)N(CCCN2CCCCCC2)Cc2ccco2)cc1 | -31.7
N#CC(C(=O)NCCc1ccccc1)c1nc2ccccc2nc1N1CCCCC1 (centres unmarked) | 4.11
COc1ccc(NC(=O)CN2CCCN(S(=O)(=O)c3ccc(F)cc3)CC2)c(OC)c1 | -8.18
Cc1ccc2oc(=O)c3cnn(CC(=O)N4CCCc5ccccc54)c3c2c1 | 4.39
CCOC(=O)C1CCCN(c2c(N3CCN(c4cccc(Cl)c4)CC3)c(=O)c2=O)C1 (centres unmarked) | -54.1
N=c1c2c(ncn1CCCO)Oc1c(ccc3ccccc13)C2c1ccccc1 (centres unmarked) | -20.5
Cc1ccnc(N2C(=O)OC(C)(C)C2(C)O)c1 (centres unmarked) | -0.922
COC(=O)C1CCN(C(=O)Cc2ccc(C)cc2)CC1 | 10.2
COc1cccc(NC(=O)NCCN2CCCCC2)c1 | 4.59
c1ccc(CSc2ncnc3c2oc2ccccc23)cc1 | 9.56
COC(=O)Cc1ccc(NC(=S)N2CCN(C(=O)C3CCCO3)CC2)cc1 (centres unmarked) | 5.7
O=c1cc(-c2ccccc2F)oc2ccccc12 | 2.56
CCn1c(Cc2cccs2)nnc1SCC(=O)c1ccc(C)cc1 | 5.59
CSC1=N/C(=C\c2ccccc2Cl)C(=O)N1N(C)C | 1.86
CCSc1nnc(NC(=O)Nc2cccc(C)c2)s1 | 12.2
CCCOc1ccc(C(=O)N2CCN(c3ccc(NC(=O)CC)cc3Cl)CC2)cc1 | -58.7
Cc1cc(C)cc(NC(=S)NCCN(C2CCCCC2)C2CCCC2)c1 | -59.7
CC1CCCCN1CC(O)COc1ccc(OCC(O)CN2CCCCC2C)cc1 (centres unmarked) | 13.5
